Results published in PubChem BioAssay.
Calls of active or inactive are those of the source.

Legend:
[1] = test system: Plasmodium falciparum Sir2 (PF13_0152, Sir2A); test: pfSir2 binders on small-molecule microarrays, primary screen, biochemical, small-molecule microarray, 635 nm fluorescence (AID 1098); conditions: small-molecule microarray binding, fluorescence 635 nm; higher = more signal;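 further: score merges spot fluorescence intensity with its signal-to-noise ratio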
[2] = small-molecule microarray binders of probe aDKK1, primary screen, biochemical, biotinylated probe, 635/667 nm fluorescence (AID 1099); conditions: higher = more signal;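 further: score merges 667nm spot fluorescence with signal to noise across triplicate slides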
[3] = small-molecule microarray binders of probe aCHRDL2, primary screen, biochemical, biotinylated probe, 635/667 nm fluorescence (AID 1100); conditions: higher = more signal
[4] = splicing luciferase reporter signal modulators, primary screen, spliceosome inhibition project, cell-based, HEK293, splice +/- reporter (AID 1101); conditions: luminescence, 24 h, higher = more signal, called active from +8 up or from −8 down;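 further: HEK293 cells carrying a splicing-competent luciferase reporter gene; test concentration not given here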
[5] = target: Fibroblast growth factor 10 (Homo sapiens) (UniProt O15520); test: FGF10 binders on small-molecule microarrays, primary screen, biochemical, small-molecule microarray, 635 nm fluorescence (AID 1102); conditions: FGF10 binding, fluorescence 635 nm, higher = more signal
Sequence of Fibroblast growth factor 10 (Homo sapiens) (O15520 whole entry, looked up): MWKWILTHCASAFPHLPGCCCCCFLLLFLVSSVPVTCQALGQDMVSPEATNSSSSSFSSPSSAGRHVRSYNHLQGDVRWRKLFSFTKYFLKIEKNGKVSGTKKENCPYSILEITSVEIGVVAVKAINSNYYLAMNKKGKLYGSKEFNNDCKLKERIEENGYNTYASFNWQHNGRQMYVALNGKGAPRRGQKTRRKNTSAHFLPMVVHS

[6] = test system: glycogen synthase kinase-3 (GSK3A per assay name; protocol says GSK3B); test: GSK3 binders on small-molecule microarrays, primary screen, biochemical, small-molecule microarray, 635 nm fluorescence, GSK3A (AID 1103); conditions: small-molecule microarray binding, fluorescence 635 nm; higher = more signal; further: the record names both GSK3A and GSK3B
[7] = target: Epidermal growth factor receptor (Homo sapiens) (UniProt P00533); test: EGFR binders on small-molecule microarrays, primary screen, biochemical, small-molecule microarray, 635 nm fluorescence (AID 1104); conditions: EGFR binding, higher = more signal;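 further: score merges 667 nm emission intensity with spot signal to noise over triplicate slides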
Sequence of Epidermal growth factor receptor (Homo sapiens) (P00533 whole entry, looked up): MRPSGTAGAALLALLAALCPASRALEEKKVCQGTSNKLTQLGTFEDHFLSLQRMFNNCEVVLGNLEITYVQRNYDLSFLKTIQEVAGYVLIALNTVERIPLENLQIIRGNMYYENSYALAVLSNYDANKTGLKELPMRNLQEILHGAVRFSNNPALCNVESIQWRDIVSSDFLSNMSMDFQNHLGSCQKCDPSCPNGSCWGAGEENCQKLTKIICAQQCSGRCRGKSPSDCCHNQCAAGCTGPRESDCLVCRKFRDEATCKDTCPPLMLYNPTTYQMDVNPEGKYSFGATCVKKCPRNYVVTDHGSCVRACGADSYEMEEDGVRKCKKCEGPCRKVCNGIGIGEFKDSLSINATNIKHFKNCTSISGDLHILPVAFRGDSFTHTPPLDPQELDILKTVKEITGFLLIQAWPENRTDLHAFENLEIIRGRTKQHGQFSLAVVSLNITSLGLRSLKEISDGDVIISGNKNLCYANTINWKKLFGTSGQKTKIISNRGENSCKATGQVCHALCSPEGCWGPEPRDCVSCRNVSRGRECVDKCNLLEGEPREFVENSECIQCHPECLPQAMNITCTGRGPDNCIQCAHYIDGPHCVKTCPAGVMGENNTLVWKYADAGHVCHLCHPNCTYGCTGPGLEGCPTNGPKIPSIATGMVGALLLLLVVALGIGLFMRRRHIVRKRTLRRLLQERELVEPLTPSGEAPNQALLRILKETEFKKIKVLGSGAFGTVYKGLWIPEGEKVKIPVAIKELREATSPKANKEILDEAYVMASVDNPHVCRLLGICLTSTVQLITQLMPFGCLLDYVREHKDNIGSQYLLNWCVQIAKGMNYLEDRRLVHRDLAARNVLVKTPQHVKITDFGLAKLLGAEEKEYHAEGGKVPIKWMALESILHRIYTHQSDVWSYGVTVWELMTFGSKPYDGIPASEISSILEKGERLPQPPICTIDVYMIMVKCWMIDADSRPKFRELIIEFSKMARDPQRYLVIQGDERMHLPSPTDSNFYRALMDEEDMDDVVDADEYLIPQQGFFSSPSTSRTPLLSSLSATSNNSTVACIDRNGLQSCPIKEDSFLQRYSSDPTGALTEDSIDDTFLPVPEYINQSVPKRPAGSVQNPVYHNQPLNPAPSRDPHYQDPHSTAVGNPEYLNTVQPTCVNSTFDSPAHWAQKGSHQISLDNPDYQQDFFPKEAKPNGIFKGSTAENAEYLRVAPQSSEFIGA

[8] = target: Follistatin-related protein 3 (Homo sapiens) (UniProt O95633); test: FSTL3 binders on small-molecule microarrays, primary screen, biochemical, small-molecule microarray, 635 nm fluorescence (AID 1105); conditions: FSTL3 binding, higher = more signal;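 further: score merges emission near 667 nm and signal to noise per printed spot across three slides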
Sequence of Follistatin-related protein 3 (Homo sapiens) (O95633 whole entry, looked up): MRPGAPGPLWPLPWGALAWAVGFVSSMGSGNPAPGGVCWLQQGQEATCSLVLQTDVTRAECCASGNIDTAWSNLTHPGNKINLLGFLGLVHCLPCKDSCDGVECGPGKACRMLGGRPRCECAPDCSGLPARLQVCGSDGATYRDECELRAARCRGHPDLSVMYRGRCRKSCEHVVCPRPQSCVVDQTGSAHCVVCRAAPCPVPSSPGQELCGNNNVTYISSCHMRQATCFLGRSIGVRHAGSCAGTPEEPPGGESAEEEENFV

[9] = target: Dickkopf-related protein 1 (Homo sapiens) (UniProt O94907); test: DKK1 binders on small-molecule microarrays, primary screen, biochemical, small-molecule microarray, 635 nm fluorescence scan (AID 1106); conditions: DKK1 binding, higher = more signal;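 further: score merges emission near 667 nm with signal to noise over three replicate slides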
Sequence of Dickkopf-related protein 1 (Homo sapiens) (O94907 whole entry, looked up): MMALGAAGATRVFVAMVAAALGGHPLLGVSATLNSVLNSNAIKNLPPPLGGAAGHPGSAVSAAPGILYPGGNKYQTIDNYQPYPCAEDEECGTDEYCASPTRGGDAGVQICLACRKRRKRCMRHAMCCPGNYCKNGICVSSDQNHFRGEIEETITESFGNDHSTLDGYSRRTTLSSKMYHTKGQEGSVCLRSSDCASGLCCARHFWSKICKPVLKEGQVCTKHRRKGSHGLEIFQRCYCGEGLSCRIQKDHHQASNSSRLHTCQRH

[10] = test system: Inhibin beta A chain (activin A); test: INHBA (activin A) binders on microarrays, primary screen, biochemical, small-molecule microarray, 635 nm fluorescence scan (AID 1107); conditions: small-molecule microarray binding, higher = more signal;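 further: mouse activin A protein probed at 4.33 µg/mL on printed slides; score merges bound-protein fluorescence near 667 nm with spot signal-to-noise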
[11] = test system: Human papillomavirus type 1a protein E7 (residues 44-93); test: HPV1a E7 fragment binders on microarrays, primary screen, biochemical, small-molecule microarray, residues 44-93, 635 nm fluorescence (AID 1108); conditions: small-molecule microarray binding, fluorescence 635 nm; higher = more signal;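 further: E7 fragment applied at 1 µg/mL in TBST for 1 h at 4 C; score combines spot fluorescence with its signal to noise ratio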
[12] = modulators of HCV replicon luciferase signal, primary screen, HCV replication inhibitor project, Huh7 cells, luciferase reporter (AID 1109); conditions: 48 h, higher = more signal;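 further: huh7 hepatoma cells harbouring a luciferase neomycin HCV replicon reporter; luciferase luminescence as measure of HCV replicon replication; test concentration not given here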
[13] = target: Left-right determination factor 2 (Homo sapiens) (UniProt O00292); test: LEFTY2 binders on small-molecule microarrays, primary screen, biochemical, small-molecule microarray, 635 nm fluorescence scan (AID 1110); conditions: LEFTY2 binding, higher = more signal
Sequence of Left-right determination factor 2 (Homo sapiens) (O00292 whole entry, looked up): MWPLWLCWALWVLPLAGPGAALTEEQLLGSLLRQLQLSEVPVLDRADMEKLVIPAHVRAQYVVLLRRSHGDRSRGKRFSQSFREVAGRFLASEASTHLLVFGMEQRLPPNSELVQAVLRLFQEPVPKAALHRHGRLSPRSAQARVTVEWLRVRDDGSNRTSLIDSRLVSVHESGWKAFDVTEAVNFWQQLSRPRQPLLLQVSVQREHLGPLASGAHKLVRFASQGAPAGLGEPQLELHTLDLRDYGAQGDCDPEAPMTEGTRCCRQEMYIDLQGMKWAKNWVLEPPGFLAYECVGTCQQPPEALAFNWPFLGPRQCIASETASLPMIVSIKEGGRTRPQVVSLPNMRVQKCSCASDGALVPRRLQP

[14] = target: Calmodulin-1 (Homo sapiens) (UniProt P0DP23); test: CALM1 binders on microarrays, EGTA buffer, profiling panel, biochemical, small-molecule microarray, Cy5-labelled CALM1 (AID 1111); conditions: Cy5-CALM1 binding fluorescence, higher = more signal;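 further: labelled calmodulin applied in Tris saline Tween buffer holding calcium plus EGTA and DTT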
[15] = target: Calmodulin-1 (Homo sapiens) (UniProt P0DP23); test: calcium-bound CALM1 binders on microarrays, profiling panel, artefact control for SMM control-protein annotation, biochemical, small-molecule microarray, Cy5-labelled CALM1, plus calcium (AID 1112); conditions: Cy5-CALM1 binding fluorescence, higher = more signal;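 further: score merges spot fluorescence with signal to noise from triplicate slides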
[16] = small-molecule microarray binders of probe aWnt5a, primary screen, biochemical, biotinylated probe, 635/667 nm fluorescence (AID 1113); conditions: higher = more signal;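 further: score merges 667 nm fluorescence intensity with signal-to-noise per printed feature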
[17] = small-molecule microarray binders of probe aShh, primary screen, biochemical, biotinylated probe, 635/667 nm fluorescence (AID 1114); conditions: higher = more signal;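 further: probe is biotin-labelled aShh protein from a stem cell growth factor screen; measures binding of labelled protein to compounds printed on the slide; score merges feature fluorescence at 667 nm with signal-to-noise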
[18] = small-molecule microarray binders of probe aNog, primary screen, biochemical, biotinylated probe, 635/667 nm fluorescence (AID 1115); conditions: higher = more signal;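 further: probe is biotinylated aNog protein used at 0.15 µg/mL for 1 h at 4 C; z-score combines 667 nm fluorescence of each spot with its signal to noise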
[19] = target: Torsin-1A-interacting protein 1 (Homo sapiens) (UniProt Q5JTV8); test: LAP1 binders from COS7 cell lysate, primary screen, small-molecule microarray, 635/667 nm fluorescence (AID 1116); conditions: COS7-hLAP1 lysate binding, 635 nm fluorescence, higher = more signal
Sequence of Torsin-1A-interacting protein 1 (Homo sapiens) (Q5JTV8 whole entry, looked up): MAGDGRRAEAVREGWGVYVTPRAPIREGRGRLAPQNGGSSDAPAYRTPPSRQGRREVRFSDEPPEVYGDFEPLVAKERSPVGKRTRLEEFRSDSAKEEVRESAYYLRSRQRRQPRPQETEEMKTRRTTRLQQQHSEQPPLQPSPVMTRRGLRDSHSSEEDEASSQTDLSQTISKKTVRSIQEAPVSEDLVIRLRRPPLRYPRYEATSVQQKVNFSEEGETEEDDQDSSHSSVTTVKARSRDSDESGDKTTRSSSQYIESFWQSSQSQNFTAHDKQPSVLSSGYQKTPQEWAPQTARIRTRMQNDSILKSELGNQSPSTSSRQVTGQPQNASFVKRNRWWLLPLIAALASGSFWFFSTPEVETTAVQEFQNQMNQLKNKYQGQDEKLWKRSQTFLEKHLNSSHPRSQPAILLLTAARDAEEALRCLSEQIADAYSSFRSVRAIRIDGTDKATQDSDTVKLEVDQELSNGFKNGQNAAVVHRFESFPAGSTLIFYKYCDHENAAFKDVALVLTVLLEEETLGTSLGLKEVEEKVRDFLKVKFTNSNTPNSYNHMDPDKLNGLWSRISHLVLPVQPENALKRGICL

[20] = target: Alpha-bungarotoxin (Bungarus multicinctus) (UniProt P60615); test: alpha-bungarotoxin binders on microarray, profiling panel, artefact control for SMM control protein annotation, biochemical, small-molecule microarray, Alexa647 label, 635/667 nm fluorescence (AID 1117); conditions: alpha-BTX-A647 binding fluorescence, higher = more signal
Sequence of Alpha-bungarotoxin (Bungarus multicinctus) (P60615 whole entry, looked up): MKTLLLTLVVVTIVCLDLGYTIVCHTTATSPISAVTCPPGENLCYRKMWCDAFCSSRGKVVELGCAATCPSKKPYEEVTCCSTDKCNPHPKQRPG

| SMILES | composite z-score [1] | composite z-score [2] | composite z-score [3] | z-score [4] | composite z-score [5] | composite z-score [6] | composite z-score [7] | composite z-score [8] | composite z-score [9] | composite z-score [10] | composite z-score [11] | z-score [12] | composite z-score [13] | composite z-score [14] | composite z-score [15] | composite z-score [16] | composite z-score [17] | composite z-score [18] | composite z-score [19] | composite z-score [20] |
| --- | --- | --- | --- | --- | --- | --- | --- | --- | --- | --- | --- | --- | --- | --- | --- | --- | --- | --- | --- | --- |
| COC(=O)[C@H](C)NC(=O)CCC1CC(OC(=O)NCc2cccc3ccccc23)CC2(CCCC(COC(=O)NCc3ccccc3)O2)O1 (stereo not given in full) | 0.537 | -0.132 | -0.459 | -0.829 (inactive) | 0.625 | 1.04 | 0.445 | 0.918 | 0.667 | -0.0949 | 1.15 | -0.922 | 0.648 | 0.426 | -0.543 | -0.0721 | -0.206 | -0.495 | 0.177 | 0.389 |
| COC(=O)[C@H](CCSC)NC(=O)CC=C[C@@H](C)CO | -0.0481 | -0.34 | -1.47 | -0.0982 (inactive) | 1.26 | 1.28 | 1.53 | 1.46 | 1.97 | -1.91 | 0.264 | 0.748 | 1.58 | -1.12 | -2.32 | 0.149 | -0.0192 | -0.394 | 1.21 | -0.614 |
| CC(C)(C)N1C(=O)[C@H]2[C@@H]3C(=CC[C@H]2C1=O)C(=O)[C@H]1O[C@H]1[C@H]3O | 1.09 | -0.366 | -0.779 | 3.47 (inactive) | 0.0491 | 0.138 | 0.144 | -0.162 | 0.512 | 0.555 | -2.12 | -4.79 | 0.341 | -1.08 | -1.48 | -0.0735 | -0.273 | -0.571 | -0.139 | -0.0321 |
| CCOC(=O)[C@H](CC(C)C)NC(=O)CCC1CC(OC(=O)NCc2ccc3c(c2)OCO3)CC2(CCCC(COC(=O)NCCOc3ccccc3)O2)O1 (stereo not given in full) | 0.543 | 0.0931 | -0.537 | -0.149 (inactive) | 0.866 | 0.994 | 0.224 | 1.22 | 0.826 | 0.267 | 1.35 | -1.07 | 0.715 | -0.0232 | -0.466 | 0.0232 | -0.0289 | -0.404 | 0.303 | 0.905 |
| COC(=O)[C@H](C)NC(=O)CCC1CC(OC(=O)NCc2cccc3ccccc23)CC2(CCCC(COC(=O)NCCOc3ccccc3)O2)O1 (stereo not given in full) | 1.1 | -0.357 | -0.413 | -0.834 (inactive) | 0.411 | 0.526 | 0.148 | 0.319 | -0.303 | -0.143 | 1.33 | -0.682 | 0.43 | 1.33 | -0.232 | -0.251 | -0.138 | -0.559 | 0.347 | 0.862 |
| CCOC(=O)CCN1C(=O)[C@H]2[C@H]3[C@H](O)[C@H](O)CC(=NNC(=O)OCC)[C@H]3CC[C@H]2C1=O | 0.533 | -0.55 | -0.799 | -0.24 (inactive) | 0.0385 | -0.542 | 0.459 | 0.567 | 0.913 | 1.26 | -0.0248 | -2.37 | 0.679 | -0.842 | -1.67 | -0.1 | -0.0626 | 0.121 | -0.0184 | -0.798 |
| O=C(NN=C1C[C@@H](O)[C@@H](O)[C@@H]2[C@@H]3C(=O)N(Cc4ccccc4)C(=O)[C@@H]3CC[C@H]12)OCc1ccccc1 | -0.944 | -0.427 | -0.47 | -0.865 (inactive) | 0.773 | 0.256 | 0.39 | 0.315 | 0.698 | -0.0371 | -0.401 | 0.0011 | 0.524 | -0.293 | -0.406 | -0.124 | -0.2 | 0.0313 | 0.305 | -0.016 |
